# According to PubChem BioAssay (NCATS):
# Values joined by “and” are separate entries in the source; they are usually repeats but may differ in a detail not shown here. Equal entries are not always repeated. Records with an inconclusive call do not appear. A call without a number means that no potency is given here. Unmarked numbers belong to inactive results. Active and inactive are the calls of the source. Unless noted, the call rests on the fitted dose curve; in most records, active means well fitted curve in the direction sought with a large enough effect; inconclusive means small, poorly fitted or top-dose-only effect, or another doubt; inactive means no such curve, though single readings can be large; an effect the other way counts as inactive or inconclusive.
# Assays:
# [1] = target: Calcium and integrin-binding protein 1 (Homo sapiens) (UniProt Q99828); assay: Primary qHTS for Identification of Calcium Integrin Binding Protein 1 (CIB1) Competitor (AID 1508620);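 further: GST tagged CIB1 binding a fluorescein labelled alphaIIb integrin peptide tracer; top concentration of the series differs between compounds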
# Outline: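 CIB1-GST (1 uM final) and compound incubated 15 min at room temperature before adding FITC-alphaIIb peptide tracer (100 nM final). Competition for binding read by fluorescence polarization (ex 480, em 540) after another 15 min at room temperature.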
# [2] = Primary qHTS for inhibitors of nuclear receptor binding SET domain protein 2 (NSD2) in an isogenic RCH-ACV NSD2 p.E1099K mutant (9B) (AID 1645876); further: nearly all actives have a fitted effect of over 70% in size; further: potency means the concentration at half of the fitted maximal effect
# [3] = Primary qHTS for inhibitors of nuclear receptor binding SET domain protein 2 (NSD2) in an RCH-ACV wild type WT cells (2C) (AID 1645877); further: nearly all actives have a fitted effect of over 70% in size; further: potency means the concentration at half of the fitted maximal effect
# [4] = target: Cytochrome P450 2D6 (Homo sapiens) (UniProt P10635); assay: Cytochrome P450 family 2 subfamily D member 6 (CYP2D6) small molecule antagonists: luciferase biochemical (cell-free) qHTS assay (AID 1645840; active means well fitted curve in the direction sought with a large enough effect in the repeat runs; an effect the other way counts as inactive or inconclusive; further: nearly all actives have a fitted effect of over 55% in size; further: potency means the concentration at half of the fitted maximal effect)
# Outline: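 P450-Glo luminescent screen: recombinant CYP2D6 enzyme–proluciferin substrate mix preincubated with compound 10 min at room temperature, then NADPH regeneration added for 1 h at room temperature. Detection reagent added for 20 min; luciferin light read as relative luminescence units.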
# [5] = target: Cytochrome P450 2C9 (Homo sapiens) (UniProt P11712); assay: Cytochrome P450 family 2 subfamily C member 9 (CYP2C9) small molecule antagonists: luciferase biochemical (cell-free) qHTS assay (AID 1645842; active means well fitted curve in the direction sought with a large enough effect in the repeat runs; an effect the other way counts as inactive or inconclusive; further: series mostly up to about 57 µM; nearly all actives have a fitted effect of over 55% in size)
# Outline: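 Luminescence, after 20 min with luciferin detection reagent, reflected CYP2C9 turnover during a 1 h NADPH-driven reaction at 37C. Enzyme-substrate mix contained 0.4% bovine serum albumin and was preincubated with compound 10 min at room temperature.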
# Chain of Cytochrome P450 2D6 (Homo sapiens) (P10635 whole entry, looked up): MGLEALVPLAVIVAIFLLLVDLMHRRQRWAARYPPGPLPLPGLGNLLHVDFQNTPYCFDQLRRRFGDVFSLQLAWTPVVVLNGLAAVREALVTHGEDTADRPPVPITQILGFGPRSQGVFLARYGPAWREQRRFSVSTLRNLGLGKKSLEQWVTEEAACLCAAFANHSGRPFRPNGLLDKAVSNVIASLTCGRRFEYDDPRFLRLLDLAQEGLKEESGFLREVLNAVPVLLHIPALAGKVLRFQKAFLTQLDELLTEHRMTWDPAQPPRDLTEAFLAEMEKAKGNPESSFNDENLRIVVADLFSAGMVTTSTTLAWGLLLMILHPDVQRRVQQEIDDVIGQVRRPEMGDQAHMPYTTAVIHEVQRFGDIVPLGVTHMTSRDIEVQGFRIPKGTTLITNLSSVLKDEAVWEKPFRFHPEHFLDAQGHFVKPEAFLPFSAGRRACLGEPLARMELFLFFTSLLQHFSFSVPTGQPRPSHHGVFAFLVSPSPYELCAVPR
# Chain of Calcium and integrin-binding protein 1 (Homo sapiens) (Q99828 whole entry, looked up): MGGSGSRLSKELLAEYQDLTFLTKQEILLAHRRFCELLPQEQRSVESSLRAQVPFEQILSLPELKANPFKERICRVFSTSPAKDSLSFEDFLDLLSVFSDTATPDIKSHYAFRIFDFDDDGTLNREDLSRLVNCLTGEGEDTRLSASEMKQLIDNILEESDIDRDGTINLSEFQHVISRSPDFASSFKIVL
# Chain of Cytochrome P450 2C9 (Homo sapiens) (P11712 whole entry, looked up): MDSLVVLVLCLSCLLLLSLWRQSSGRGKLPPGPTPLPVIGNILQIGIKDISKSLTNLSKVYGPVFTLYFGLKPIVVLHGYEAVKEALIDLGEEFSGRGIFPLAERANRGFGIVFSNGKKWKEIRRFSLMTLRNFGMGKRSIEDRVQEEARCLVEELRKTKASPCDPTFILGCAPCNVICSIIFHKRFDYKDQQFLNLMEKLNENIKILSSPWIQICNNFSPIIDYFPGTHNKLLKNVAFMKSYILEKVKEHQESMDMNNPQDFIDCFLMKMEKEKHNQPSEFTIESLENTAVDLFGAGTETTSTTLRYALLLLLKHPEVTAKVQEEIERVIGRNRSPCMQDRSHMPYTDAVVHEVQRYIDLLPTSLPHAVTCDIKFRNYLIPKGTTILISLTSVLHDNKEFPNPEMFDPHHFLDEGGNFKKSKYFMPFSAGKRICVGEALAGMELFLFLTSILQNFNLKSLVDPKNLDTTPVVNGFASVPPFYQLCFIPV
structure (smiles),measurement,setting,value
C=C(C=O)[C@]1(O)C[C@@]2(C)C(=CC1=O)C=C[C@H](OC(=O)/C=C/C=C/[C@H](C)CC)[C@@H]2C,Potency,[1],inactive
same,Potency,[2],3.17 µM (active)
same,Potency,[3],1.59 µM (active)
CN1CCN(c2ccc(-c3cccc(CN4CCOCC4)c3)cc2NC(=O)c2c[nH]c(=O)cc2C(F)(F)F)CC1,Potency,[1],inactive
same,Potency,[3],inactive
O=C(Nc1cccc(C(F)(F)F)c1)Nc1ccc(Br)cc1-c1nn[nH]n1,Potency,[1],inactive
same,Potency,[2],inactive
same,Potency,[3],inactive
CCCOc1ccc(CCc2nc3cc(-c4c(C)noc4C)ccc3n2CCN2CCOCC2)cc1,Potency,[1],inactive
same,Potency,[2],8.33 µM (active)
same,Potency,[3],8.33 µM (active)
Nc1c(S(=O)(=O)c2ccccc2)c2nc3ccccc3nc2n1-c1ccc(F)cc1,Potency,[1],inactive
same,Potency,[2],inactive
same,Potency,[3],inactive
C=C1C(=O)OC2/C=C(\COC(C)=O)CC/C=C(\C=O)CC(OC(=O)CC(C)C)C12 (stereo not drawn),Potency,[1],inactive
same,Potency,[2],2.24 µM (active)
same,Potency,[3],1.59 µM (active)
C=C1C(=O)O[C@@H]2/C=C(\CO)CC/C=C(\CO)[C@H](OC(C)=O)C(OC(=O)C(C)CC)C12 (stereo partly drawn),Potency,[1],inactive
same,Potency,[3],5.02 µM (active)
Cn1ncnc1[C@H]1c2n[nH]c(=O)c3cc(F)cc(c23)N[C@@H]1c1ccc(F)cc1,Potency,[1],inactive
same,Potency,[2],200 nM (active) and 148 nM (active)
same,Potency,[3],28.2 nM (active) and 66.1 nM (active)
CC1(C)CCC2(C(=O)OC3OC(COC4OC(CO)C(O)C(O)C4O)C(O)C(O)C3O)CCC3(C)C(=CCC4C5(C)CCC(OC6OCC(O)C(O)C6O)C(C)(C)C5CCC43C)C2C1O (stereo not drawn),Potency,[1],inactive
same,"activity change, negative = viability loss",[2],-12.3% [at 9.23 µM]
same,"activity change, negative = cell killing",[3],-18.7% [at 9.23 µM]
C=C(C(=O)OC[C@H]1O[C@@H](OC(=O)/C=C/c2ccccc2)[C@H](O)[C@@H](O)[C@@H]1O)C(O)CO (stereo partly drawn),Potency,[1],inactive
same,Potency,[3],5.63 µM (active)
CC(C)(C)NC(=O)[C@H]1CC[C@H]2[C@@H]3CC[C@H]4NC(=O)CC[C@]4(C)[C@H]3CC[C@]12C,Potency,[1],inactive
same,Potency,[2],inactive
same,Potency,[3],inactive
CN1CCN(C2CCN(C(=O)Nc3cc(Oc4ccc(NC(=O)C5(C(=O)Nc6ccc(F)cc6)CC5)c(F)c4)ccn3)CC2)CC1,Potency,[1],inactive
same,Potency,[2],6.49 µM (active) and 11.8 µM (active)
same,Potency,[3],7.28 µM (active) and 10.5 µM (active)
CC1CCC(=O)CC(SCC(O)C(=O)O)CCC(=O)O1 (stereo not drawn),Potency,[1],inactive
same,Potency,[3],inactive
C=CCCN1CCC2(CC1)CN(C(=O)c1c(F)cccc1F)c1ccc(Cl)cc12,Potency,[4],0.019 µM (active)
CCN(CC)CCCCCCNc1cc(OC)cc2c(C)ccnc12,Potency,[1],inactive
same,Potency,[3],12.9 µM (active)
C=C1CC2[C@@]3(C)C=CC(=O)C(C)(C)C3=C(O)C(=O)[C@@]2(C)C2(C(=O)OC)C(=O)C(C)OC(=O)[C@@]12C (stereo partly drawn),Potency,[1],inactive
same,Potency,[3],8.93 µM (active)
CC(C)(O)C1Cc2c(ccc(C(=O)CCc3ccccc3)c2O)O1 (stereo not drawn),Potency,[1],inactive
same,Potency,[3],inactive
CS/C=C/C(=O)O[C@@H]1CCC2=CC(=O)C(=C(C)C)C[C@]2(C)[C@H]1C,Potency,[1],inactive
same,Potency,[3],11.3 µM (active)
CCC(=O)O,Potency,[4],inactive
same,Potency,[5],inactive
O=C(O)c1ccc(N2C(=O)/C(=C/c3ccc(-c4ccc([N+](=O)[O-])cc4)o3)C=C2c2ccccc2)cc1,Potency,[1],inactive
same,Potency,[3],inactive
O=P(O)(O)OC(CO)CO,Potency,[4],inactive
CC(C)=CCc1cc2c(cc1O)OC[C@H]1c3ccc(O)cc3O[C@@H]21,Potency,[1],inactive
same,Potency,[3],14.2 µM (active)
Cc1c(O)cc2c(c1C)O[C@](C)(CCC[C@H](C)CCC[C@H](C)CCCC(C)C)CC2,Potency,[4],inactive
CCCCC(=O)O,Potency,[4],inactive
same,Potency,[5],inactive
CCCC(CCC)C(N)=O,Potency,[4],inactive
same,Potency,[5],inactive
CC1(C)CCC(C)(C)c2cc(C#Cc3ccc(C(=O)O)cc3)ccc21,Potency,[1],inactive
same,Potency,[3],inactive
C=C1/C(=C/C=C2\CCC[C@]3(C)[C@@H]([C@H](C)/C=C/[C@@H](C)C(C)C)CC[C@@H]23)C[C@@H](O)C[C@@H]1O,Potency,[1],inactive
same,Potency,[3],14.5 µM (active)
C=C1CCCC2(C)CCC(C(C)(C)OC3OC(C)C(O)C(O)C3OC(=O)/C(C)=C\C)CC12 (stereo not drawn),Potency,[1],inactive
same,Potency,[3],10 µM (active)
C[C@@H]1O[C@@H](O[C@H]2CC[C@@]3(C)C(CC[C@]4(C)C3CC=C3[C@@H]5CC(C)(C)CC[C@]5(C(=O)O[C@@H]5O[C@H](CO)[C@@H](O)[C@H](O)[C@H]5O)CC[C@]34C)[C@]2(C)CO)[C@H](O)[C@H](O[C@@H]2O[C@H](CO)[C@@H](O)[C@H](O)[C@H]2O)[C@H]1O (stereo partly drawn),Potency,[1],inactive
same,Potency,[3],3.46 µM (active)
CC1(C)S[C@@H]2[C@H](NC(=O)C(C(=O)Oc3ccc4c(c3)CCC4)c3ccccc3)C(=O)N2[C@H]1C(=O)O (stereo partly drawn),Potency,[4],inactive
O=S(O)CO,Potency,[4],inactive
CCC(C)C(=O)Oc1cc(C)ccc1C1(COC(=O)C(C)C)CO1 (stereo not drawn),Potency,[1],inactive
same,Potency,[3],5.67 µM (active)
CC(=O)O[C@H]1CC[C@]2(C)[C@H]3CC[C@]4(C)Oc5oc(C)cc(=O)c5C[C@H]4[C@]3(C)CC[C@H]2C1(C)C,Potency,[1],inactive
same,Potency,[3],7.09 µM (active)
Fc1ccc(N2CCN(CCC3OCCc4ccccc43)CC2)cc1 (stereo not drawn),Potency,[4],1.9 µM (active)
same,Potency,[5],inactive
COC(C)=O,Potency,[4],inactive
